# Measured values reported in PubChem BioAssay AID588742 (Southern Research Specialized Biocontainment Screening …, 2011).
# Out of some 1,800 compounds screened, about 410 (23%) were called active. The list is a sample of the results. Entries with a potency or affinity are not part of this list. A number with no mark means an inactive call. The rule behind the calls is not given here.
# Experiment: Vero cell cytotoxicity, cytotoxicity control for flavivirus capping enzyme inhibitors (AID 588742)
# Details: Vero cells viability, cytotoxicity counter-screen; series mostly up to 40 µM; viability: at the top concentration
row,SMILES,viability
1,CC1=NN(c2ccc(C)c(C)c2)C(=O)C1C(c1cccc(O)c1)C1C(=O)N(c2ccc(C)c(C)c2)N=C1C (configuration not stated),102%
2,CCCCC1=CC2=C(c3ccco3)C(=O)C(C)(OC(=O)c3ccc(OC)cc3)C(=O)C2=CN1C(CO)CO (configuration not stated),98.4%
3,C=CCOc1ccc(C(c2c(O)nc(SC)[nH]c2=O)c2c(O)nc(SC)[nH]c2=O)cc1,107%
4,CC(=O)N1c2ccc(S(=O)(=O)N(C)CC(=O)Nc3ccccc3C)cc2CC1C (configuration not stated),108%
5,O=C(CN1C(=O)/C(=C2/SC(=S)N(CCS(=O)(=O)O)C2=O)c2ccccc21)Nc1cccc(Br)c1,103%
6,O=C(O)c1ccccc1NS(=O)(=O)c1ccc(NNC(=S)Nc2ccc(OC(F)F)cc2)c([N+](=O)[O-])c1,86.5%
7,C=CCNc1nc(Nc2ccc([N+](=O)[O-])cc2)nc(OC)n1,94%
8,O=C(Nc1ccc(Cl)cc1C(=O)O)c1ccc2c(c1)C(=O)N(Cc1ccco1)C2=O,103%
9,C#CCOc1ccccc1/C=C1/C(=O)ON=C1C,93.1%
10,COc1ccc(-c2csc(NC(=O)c3ccccc3Br)c2C(=O)O)cc1,94.8%
11,Cc1ccc(/C=N/NC(=O)c2nnn(-c3nonc3N)c2CSc2ccccc2)s1,101%
12,CCC(=O)OC1(C)C(=O)C2=COC(c3ccc(OC)cc3)=CC2=C(Br)C1=O (configuration not stated),91.3%
13,CCc1ccc(Nc2ccc(C(=O)O)cc2[N+](=O)[O-])cc1,107%
14,O=C(Nc1cc(S(=O)(=O)N2CCOCC2)ccc1O)c1ccc2c(c1)S(=O)(=O)c1ccccc1C2=O,95.9%
15,O=S(=O)(Nn1c(O)c(C=C2N=c3ccccc3=N2)sc1=S)c1ccccc1,90.8%
16,O=C1ON=C(c2ccc([N+](=O)[O-])cc2)/C1=C/c1ccccc1O,103%
17,O=C(NCc1ccccc1)c1sc(=S)n2c1[nH]c(=O)c1ccccc12,98.5%
18,Nc1scc2c(C(=O)O)nn(-c3ccccc3)c(=O)c12,103%
19,CCOC(=O)c1sc(N2C(=O)C(O)=C(C(=O)c3ccco3)C2c2ccc([N+](=O)[O-])cc2)nc1C (configuration not stated),97.5%
20,Cc1cc(O)c(C(C)C)cc1N=Cc1ccccc1O,91.1%
21,O=C1C(Cl)=C(N2CCN(Cc3ccccc3)CC2)C(=O)N1c1ccccc1,96.7%

row,SMILES,viability
1,CC(=O)Oc1oc(-c2ccccc2)nc1C=Nc1ccccc1,93%
2,COc1cc(C(=O)Nc2scc(-c3ccc(Br)cc3)c2C(=O)O)cc(OC)c1OC,92%
3,Cc1ccc(SCc2[nH]nc3c2C(c2ccco2)C(C#N)=C(N)O3)cc1 (configuration not stated),97%
4,Nc1cccc2c1C(=O)N(C(=O)/C=C/c1cccc(F)c1)C2=O,102%
5,Cc1cc(O)c(C(C)C)cc1N=Cc1cc([N+](=O)[O-])ccc1O,105%
6,O=[N+]([O-])c1ccc(O)c(C=Nc2ccc3c(c2)OCO3)c1,83.4%
7,CC[N+]1(CC)CC2CCC(C)(C1)C2(C)C (configuration not stated),103%
8,CCCn1c(C)cc(-c2csc(N)n2)c1C,93.8%
9,O=[N+]([O-])c1ccc(O)c(Nc2c([N+](=O)[O-])ccc3nonc23)c1,90.6%
10,O=C(O)c1cc(Nc2cc(Cl)c3nonc3c2[N+](=O)[O-])ccc1O,106%
11,O=C(O)c1ccc(Nc2cc(Cl)c3nonc3c2[N+](=O)[O-])cc1,96.6%
12,O=[N+]([O-])c1c(Nc2ccccc2O)cc(Cl)c2nonc12,85.5%
13,O=C(O)c1cccc(Nc2cc(Cl)c3nonc3c2[N+](=O)[O-])c1,99.5%
14,Cc1ccc(/C=N/c2sc3c(c2C#N)CCC3)s1,99.6%
15,COc1cc(C2C(C#N)=C(N)N(c3cccnc3)C3=C2C(=O)CCC3)ccc1O (configuration not stated),101%
16,CCCCCc1c2c(cc(O)c1C(=O)O)OC(=O)c1cc(C(=O)CCCC)c(OC)cc1O2,103%
17,COC(=O)Cc1ccc(NC(=S)Nc2ccc(N3CCOCC3)cc2)cc1,103%
18,COc1cc(/C=C2/C(=O)NN(c3cccc(C)c3)C2=O)ccc1OC(=O)c1ccco1,99.3%
19,CCC(C)NC(=O)c1ccc(N2CCC3(CC2)OCCO3)c([N+](=O)[O-])c1 (configuration not stated),95.6%
20,CC(C)NC(=O)Cn1cc(S(=O)(=O)N2CCCC2)c(S(=O)(=O)N2CCCC2)c1,96.5%
21,CC(=O)Nc1ccc(C2=NNC(=NCC3CCCO3)SC2)cc1 (configuration not stated),102%

row,SMILES,viability
1,O=C(O)CN1C(=O)/C(=C\c2cc(Br)ccc2OCc2ccc([N+](=O)[O-])cc2)SC1=S,96.9%
2,COc1ccc(-c2csc(/C(C#N)=C(\O)CSc3nccn3C)n2)cc1OC,102%
3,CCOc1ccc(C(c2c(O)nc(SC)n(C)c2=O)c2c(O)nc(SC)n(C)c2=O)cc1,100%
4,COC(=O)C1=C(C(=O)OC)C(c2cc(Br)ccc2O)c2sc(=O)[nH]c2S1 (configuration not stated),110%
5,Cc1ccc(-c2c(C(=O)N/N=C/c3ccncc3)nnn2-c2nonc2N)cc1,89.8%
6,COc1ccc(Cc2c(O)nc(SC)n(C(C)=O)c2=O)cc1,104%
7,O=C(O)CN1C(=O)/C(=C\c2cccc(OCc3ccccc3)c2)SC1=S,93.8%
8,O=C(CC(c1ccccc1)c1ccccc1O)N1CCCC1 (configuration not stated),98.5%
9,O=C(O)c1ccc2c(c1Nc1ccccc1)C(=O)c1ccccc1C2=O,85.9%
10,Cc1sc(C(C2C(=O)CC(C)(C)CC2=O)C2C(=O)CC(C)(C)CC2=O)cc1[N+](=O)[O-],100%
11,O=C(O)c1cccc(NS(=O)(=O)c2ccc(-c3ccc(S(=O)(=O)Nc4cccc(C(=O)O)c4)cc3)cc2)c1,98%
12,CCc1ccc(S(=O)(=O)ON2C(=O)c3ccccc3C2=O)cc1,98.7%
13,O=C(c1ccccc1NS(=O)(=O)c1ccc([N+](=O)[O-])cc1[N+](=O)[O-])N1O[C@@H]2C=C[C@H]1C2,87.8%
14,CCOc1ccc2c(c1)n([O-])c1c([n+]2=O)CCCC1,102%
15,COc1cc(C(=O)NC(C(=O)Nc2cccc(C(C)=O)c2)C(C)C)cc(OC)c1OC (configuration not stated),90.7%
16,Cc1nn(CCc2nc(-c3ccco3)cs2)c2[nH]c(=O)cc(C(F)(F)F)c12,89.7%
17,C/C(=N\Nc1cccc(C(=O)O)c1)c1ccc(Cl)s1,91.2%
18,COC1=C(Br)C(=O)c2ncccc2C1=O,95.4%
19,CC(C)c1ccc(NC(=O)COC(=O)CSc2nnc(N)s2)cc1,90.8%
20,CC(/C=C1\SC(=S)N(c2ccc(C(=O)O)cc2)C1=O)=C\c1ccccc1,92.8%
